Experiment in all cases: NCI-60 one-dose screen, 48 h (100 = growth as untreated, 0 = no growth, -100 = all killed)
Holding throughout (settings): 10 µM unless noted

Assay [1] concerns NCI-H23 lung.
Assay [2] deals with NCI-H226 lung.
Assay [3] has as its system NCI-H322M lung.
Assay [4] has as its system HOP-62 NSCLC.
For assay [5], the system named is NCI-H460 lung.
For assay [6], the system named is HOP-92 NSCLC.
In assay [7] the test system is NCI-H522 lung.
Assay [8] deals with A549/ATCC NSCLC.
In assay [9] the test system is 786-0 renal.
The test system of assay [10] is COLO 205 colon.

About 83,000 compounds went through this panel and 20% of them were active in at least one assay; those are over-represented in the sample as a whole.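 Cell lines were cultured in 96-well plates, exposed to a single compound concentration, and assessed for percent growth 48 hours later.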 A number with no mark means an inactive call. The source made the active and inactive calls. Rule for the calls: active = growth percent below 10; inactive = the rest.

For `CCc1cc2c(cc1Cl)nc1c(=O)[nH]c(=O)nc-1n2CCOCC(C)(C)C`, the growth in assay [1] was 72.1%; in assay [2], 41.2%; in [3], 63.7%; in assay [4], 104%; in assay [5] it was 56.4%; in [6] it was 110%. For the same molecule, the growth in [7] was 70.5%; in assay [8], 75.5%; in assay [9], 81.1%.
Turning to `COc1ccc(/C=N/NC(=O)CSc2nc(-c3cnccn3)cc(-c3cccs3)c2C#N)cc1`, the growth is 72.8% in [1]; 75.1% in assay [2]; 84.4% in assay [3]; 53.4% in [4]; 37.4% in assay [5]; 63.1% in assay [6]. In addition, the figures for the growth in [7], in assay [8] and in [9] were 81.1%, 50.5% and 22.6%, respectively.
As to `Cc1c(C(=O)/C=C/c2ccc(Cl)cc2)nnn1-c1ccc2oc(=O)ccc2c1`, the growth was 92.9% in assay [1]; 85.4% in assay [2]; 98.5% in assay [3]; 107% in [4]; 102% in assay [5]; 79.4% in [6]. Moreover, the growth is 88.8% in assay [7], 103% in assay [8] and 101% in [9].
For `COc1cccc(N2CCN(C3=C(Cl)C(=O)c4ncccc4C3=O)CC2)c1`, the growth in assay [1] is 60.3%; in [2], 94.7%; in assay [3] it was 95.4%; in assay [4], 83.5%; in [5] it was 63%; in assay [6], 135%. In addition, the growth in assay [7] was 42.6%; in [8] it was 97.2%; in assay [9], 114%.
In the case of `C#C[C@]1(O)CC[C@H]2[C@@H]3CC=C4c5sc(NCc6ccccc6)nc5CC[C@]4(C)[C@H]3CC[C@@]21C`, the growth was 54.2% in [1]; 75.6% in [2]; 59.9% in [3]; 14.1% in [4]; 51.8% in [5]; 23.1% in assay [6]. Besides, the growth in [7] was 80%; in assay [8], 52%; in assay [9], -72.3% (active).
On to `CC1CCN(CC(=O)Nn2c(COc3ccccc3)nc3ccccc3c2=O)CC1`, for which the growth was 91.7% in assay [1]; 84.6% in [2]; 95.4% in assay [3]; 91.9% in [4]; 90.6% in assay [5]; 96.2% in assay [6]. The growth was 75.4% in assay [7], 90.9% in assay [8] and 99% in assay [9].
In the case of `O=C(CSc1nc2ccccc2c(=O)n1-c1ccc(S(=O)(=O)Nc2ccc(Cl)nn2)cc1)Nc1ccc(S(=O)(=O)Nc2ccc(Cl)nn2)cc1`, the growth in assay [1] is 100%; in [2], 99%; in assay [3] it was 101%; in [4], 104%; in assay [5] it was 101%; in assay [6], 107%. The growth is 101% in [7], 105% in assay [8] and 98.7% in assay [9].
As for `CC[C@]12CC(C(=O)OC)=C3Nc4ccccc4[C@@]34CCN(C14)[C@@H]1c3cc4c(cc3O[C@@H]1[C@H]2O)NC1=C(C(=O)OC)C[C@@]2(CC)C3N(CC[C@@]143)C[C@H]1O[C@H]12` (some centres undefined), the growth in [1] is 10.2%; in assay [2], 18.9%; in [3], 28.8%; in assay [4] it was 29%; in assay [5], 15.3%; in assay [6] it was -2.19% (active). In addition, the figures for the growth in assay [7], in assay [8] and in [9] were 1.97% (active), 21.9% and 23.2%, respectively.
As to `Cc1csc(/N=C(N)/N=C(\N)c2cccnc2)n1`, the growth in [1] was 78%; in assay [2], 85.4%; in assay [3], 87.2%; in [4], 74.1%; in assay [5], 62.3%; in assay [6], 51.7%. The growth is 54.4% in assay [7], 82% in [8] and 90.6% in assay [9].
With `CNC(=O)c1cc(N2CCc3cc(NC(=O)Nc4ccc(N5CCN(C)CC5)c(C(F)(F)F)c4)ccc32)ccn1`, the growth was 88.4% in [1]; 99.4% in assay [2]; 96.6% in assay [3]; 76.7% in [4]; 62.6% in assay [5]; 69% in assay [6]. In addition, the growth in assay [7] was 103%; in [8], 68.6%; in assay [9], 29.3%.
Take `Clc1cccc(/C=N/Nc2nc(N/N=C/c3cccc(Cl)c3)nc(N3CCOCC3)n2)c1`: the growth in assay [1] was 70.6%; in [2], 60.4%; in [3] it was 53.8%; in assay [4], 110%; in assay [5], 78.2%; in assay [6], 65.4%. Moreover, the growth in [7] is 13.9%; in assay [8], 46.6%; in assay [9], 30.6%.
As to `O=C(CCl)Nc1ccc(NC(=O)c2cc(Cl)ccc2O)c(Cl)c1`, the growth was 29% in [1]; 59% in assay [2]; 96% in assay [3]; 101% in [4]; 67.1% in assay [5]; 127% in assay [6]. Besides, the growth in assay [7] is -22.6% (active); in assay [8], 88.3%; in assay [9], 88%; in [10], 95.2%.
As to `O=C(Nc1ccc(N2CCOCC2)cc1)Nc1ccc2c(ccn2C(=O)c2cccc(F)c2)c1`, the growth in assay [1] is 66.7%; in assay [2] it was 41.4%; in assay [3], 92.5%; in assay [4], 31.1%; in assay [5], 38.8%; in [6], 31.4%. Moreover, the growth in [7] was 73.7%; in assay [8], 59.5%; in assay [9] it was 28.4%; in assay [10], 82.1%.
Consider `CN1CCN(c2ccc(Nc3nc(NCCCNS(=O)(=O)c4ccc(C(F)(F)F)cc4)c4sccc4n3)cc2)CC1`, for which the growth in assay [1] was 2.34% (active); in [2] it was 57.9%; in assay [3], -1.68% (active); in assay [4], -49.1% (active); in assay [5], -47.8% (active); in [6] it was -55.9% (active). The growth is -85.6% (active) in assay [7], -12.1% (active) in assay [8], -82.2% (active) in assay [9] and -76% (active) in [10].

The values are drawn from PubChem BioAssay (NCI).
